For one assay, the target named is Albumin (Bos taurus) (UniProt P02769). The assay can be described thus: compounds binding labelled BSA control protein – biochemical, small-molecule microarray, Alexa647 label, 635/667 nm fluorescence, artefact control for SMM control protein annotation, profiling panel (AID 1118).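 Also: score merges 667 nm emission intensity and signal-to-noise per printed compound spot.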 The following applies: BSA-A647 binding, fluorescence 635 nm, higher = more signal.

The nature of assay [1]: probe aXIP binding to arrayed compounds – biochemical, NeuroSMM set, 635/667 nm fluorescence, primary screen (AID 1119).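 Also: probe is the protein aXip251-270 applied at 1 µg/mL to compound-printed slides; binding of probe to printed compounds measured as 667 nm fluorescence plus signal to noise.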 The following applies: small-molecule microarray, higher = more signal, called active from +8 up or from −8 down.
A short description of assay [2]: probe aNOTCH3 binding on compound microarray – biochemical, small-molecule microarray, 635/667 nm fluorescence, primary screen (AID 1120).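 Also: probe is a biotin-tagged antibody raised against NOTCH3 rather than NOTCH3 protein; score merges spot fluorescence near 667 nm with spot signal to noise.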 The following applies: higher = more signal.
The nature of assay [3]: probe aNOTCH2 binding on compound microarray – biochemical, small-molecule microarray, 635/667 nm fluorescence, primary screen (AID 1121).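 Also: score merges feature fluorescence read at 667 nm with its signal to noise.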 The following applies: higher = more signal.
Assay [4] deals with Carbonic anhydrase 2 (Homo sapiens) (UniProt P00918). The assay can be described thus: compounds binding carbonic anhydrase 2 – biochemical, small-molecule microarray, Alexa647-labelled CAII, profiling panel (AID 1122). The following applies: CAII-A647 binding fluorescence, higher = more signal.
The nature of assay [5]: COS7 lysate on small-molecule microarray, probe aHis, 635 nm (AID 1123).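 Also: z-score combines 667nm fluorescence intensity with signal-to-noise per printed compound spot.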 The following applies: COS7 cell lysate, fluorescence, higher = more signal.
Assay [6] is described as follows: probe aLAP1 signal on lysate-treated microarray – cell lysate, small-molecule microarray, COS7 lysate, primary screen (AID 1124).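 Also: lysate comes from COS7 cells expressing LAP1 and is applied at 0.3 µg/mL; score merges spot fluorescence near 667 nm with signal-to-noise over triplicate slides.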 The following applies: probe aLAP1, fluorescence, higher = more signal.
The test system of another assay is Sam68 (KHDRBS1). The assay can be described thus: compounds binding KHDRBS1 protein – biochemical, small-molecule microarray, 635 nm fluorescence, primary screen (AID 1125).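 Also: score merges 667 nm channel intensity with signal to noise over triplicate slides.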 The following applies: higher = more signal.
Assay [7] has as its system Chordin-like protein 2 (CHRDL2). In words: compounds binding chordin-like 2 – biochemical, small-molecule microarray, 635 nm fluorescence, primary screen (AID 1126).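 Also: printed compound slides probed with Chrdl2 protein at 4 µg/mL for 1 h at 4 C; score merges 667 nm emission intensity with signal to noise over three replicate slides.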 The following applies: fluorescence 635 nm, higher = more signal.
The target in assay [8] is Concanavalin-A (Canavalia ensiformis) (UniProt P02866). In words: compounds binding concanavalin A lectin – biochemical, small-molecule microarray, Alexa647 label, 635 nm, artefact control for SMM control protein annotation, primary screen (AID 1127).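 Also: z combines 667 nm emission intensity with signal-to-noise across three replicate slides.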 The following applies: ConA-A647 binding fluorescence, higher = more signal.
Assay [9] is described as follows: compounds binding Alexa647 anti-His antibody – biochemical, small-molecule microarray, 635 nm fluorescence, artefact control for SMM control protein annotation, primary screen (AID 1128).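 Also: score merges feature fluorescence with signal-to-noise for each printed compound spot.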 The following applies: higher = more signal.
Assay [10] concerns Human papillomavirus type 1a E7 protein (residues 1-88). The assay can be described thus: HPV1a E7 small-molecule binders, primary screen, biochemical, small-molecule microarray, residues 1-88, 635 nm (AID 1129). The following applies: small-molecule microarray binding, fluorescence 635 nm; higher = more signal.
The target in assay [11] is Focal adhesion kinase 1 (Homo sapiens) (UniProt Q05397). In words: PTK2 protein binding on printed compound slides – biochemical, small-molecule microarray, 635/667 nm fluorescence, BSA, DTT, primary screen (AID 1130).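 Also: composite of spot emission at 667 nm and signal to noise over triplicate slides.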 The following applies: 635 nm fluorescence, higher = more signal.
Assay [12] relates to Fibrinogen (Alexa647-labelled). In words: Alexa647-fibrinogen binding to printed small molecules – biochemical, small-molecule microarray, 635/667 nm fluorescence, artefact control for SMM control-protein annotation, profiling panel (AID 1131).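 Also: z-score merges 667 nm fluorescence with per-spot signal-to-noise over triplicate slides.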 The following applies: fibrinogen-A647 binding fluorescence, higher = more signal.
Assay [13] concerns the target Follistatin (Homo sapiens) (UniProt P19883). The assay can be described thus: FST protein binding to printed compounds – biochemical, small-molecule microarray, 635/667 nm fluorescence, primary screen (AID 1132). The following applies: 635 nm fluorescence, higher = more signal.
The target in assay [14] is Fibroblast growth factor 2 (Homo sapiens) (UniProt P09038). In words: basic fibroblast growth factor binding to printed compounds – biochemical, small-molecule microarray, 635/667 nm fluorescence, primary screen (AID 1133). The following applies: FGF2, fluorescence 635/667, higher = more signal.
Assay [15] is described as follows: JC-1 mitochondrial potential readout, lung cancer cells – cell-based, A549, JC-1 fluorescence, basal, 24 h, 100 nL, profiling panel (AID 1138).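 Also: A549 lung adenocarcinoma cells under basal conditions with no added stimulus; test concentration not given here.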 The following applies: higher = more signal.
The test system of the next assay is Lefty1. In words: Lefty1 protein binding to printed compounds – biochemical, small-molecule microarray, 635/667 nm fluorescence, primary screen (AID 1139). The following applies: fluorescence 635/667, higher = more signal.
Assay [16] concerns wheat germ agglutinin (Triticum aestivum), Alexa647-labelled. In words: Alexa647-WGA lectin binding to printed small molecules – biochemical, small-molecule microarray, 635/667 nm fluorescence, artefact control for SMM control-protein annotation, profiling panel (AID 1140).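 Also: score merges 667 nm feature emission with signal to noise over triplicate slides.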 The following applies: WGA-A647 binding, 635 nm fluorescence, higher = more signal.
In assay [17] the target is Luciferin 4-monooxygenase (Photinus pyralis) (UniProt P08659). In words: inhibition of purified Photinus pyralis luciferase – biochemical, luminescence, purified enzyme, 2006 set, primary screen (AID 1141).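 Also: cell-free assay with purified firefly luciferase at 100 ng per well in PBS; test concentration not given here.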 The following applies: purified firefly luciferase, SteadyGlo luminescence, 30 min; higher = more signal, called active from +8 up or from −8 down.

Active and inactive are the calls of the source.

Sequence of Concanavalin-A (Canavalia ensiformis) (P02866 whole entry, looked up): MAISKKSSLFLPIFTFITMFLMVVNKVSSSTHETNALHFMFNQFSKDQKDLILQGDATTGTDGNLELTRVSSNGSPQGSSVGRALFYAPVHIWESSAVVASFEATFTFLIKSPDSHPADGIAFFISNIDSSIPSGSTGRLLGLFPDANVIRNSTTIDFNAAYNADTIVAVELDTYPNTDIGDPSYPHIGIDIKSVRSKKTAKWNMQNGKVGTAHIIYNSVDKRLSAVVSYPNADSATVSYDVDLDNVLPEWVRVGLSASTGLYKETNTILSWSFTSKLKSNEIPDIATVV
Sequence of Luciferin 4-monooxygenase (Photinus pyralis) (P08659 whole entry, looked up): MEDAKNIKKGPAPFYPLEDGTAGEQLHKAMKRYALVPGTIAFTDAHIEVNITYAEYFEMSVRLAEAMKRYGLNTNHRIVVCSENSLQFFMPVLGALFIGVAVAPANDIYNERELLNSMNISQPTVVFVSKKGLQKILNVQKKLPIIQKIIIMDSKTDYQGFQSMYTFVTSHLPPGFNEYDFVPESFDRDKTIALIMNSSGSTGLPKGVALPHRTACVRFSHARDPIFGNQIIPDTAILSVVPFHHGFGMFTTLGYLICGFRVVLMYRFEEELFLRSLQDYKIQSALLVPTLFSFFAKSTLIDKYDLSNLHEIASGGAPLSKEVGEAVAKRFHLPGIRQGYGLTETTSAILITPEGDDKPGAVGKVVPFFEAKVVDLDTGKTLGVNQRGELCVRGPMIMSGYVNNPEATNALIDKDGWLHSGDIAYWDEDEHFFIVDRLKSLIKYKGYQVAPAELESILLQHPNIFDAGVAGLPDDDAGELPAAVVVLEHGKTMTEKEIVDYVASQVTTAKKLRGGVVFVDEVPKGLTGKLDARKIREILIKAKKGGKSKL
Sequence of Albumin (Bos taurus) (P02769 whole entry, looked up): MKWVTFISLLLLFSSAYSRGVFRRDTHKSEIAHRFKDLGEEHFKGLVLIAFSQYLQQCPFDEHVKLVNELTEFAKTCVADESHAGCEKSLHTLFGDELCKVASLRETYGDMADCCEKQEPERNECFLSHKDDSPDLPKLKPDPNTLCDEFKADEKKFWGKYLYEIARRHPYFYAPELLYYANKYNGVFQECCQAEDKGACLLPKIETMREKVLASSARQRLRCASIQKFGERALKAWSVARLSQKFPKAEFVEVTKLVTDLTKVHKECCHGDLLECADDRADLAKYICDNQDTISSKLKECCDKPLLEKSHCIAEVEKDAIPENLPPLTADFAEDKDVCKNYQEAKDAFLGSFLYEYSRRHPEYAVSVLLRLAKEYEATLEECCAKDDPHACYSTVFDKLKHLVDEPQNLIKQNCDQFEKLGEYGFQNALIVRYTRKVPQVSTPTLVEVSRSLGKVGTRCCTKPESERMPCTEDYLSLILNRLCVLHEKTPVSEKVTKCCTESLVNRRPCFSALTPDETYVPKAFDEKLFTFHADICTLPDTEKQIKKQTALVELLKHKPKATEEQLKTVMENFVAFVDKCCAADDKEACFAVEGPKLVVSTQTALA
Sequence of Focal adhesion kinase 1 (Homo sapiens) (Q05397 whole entry, looked up): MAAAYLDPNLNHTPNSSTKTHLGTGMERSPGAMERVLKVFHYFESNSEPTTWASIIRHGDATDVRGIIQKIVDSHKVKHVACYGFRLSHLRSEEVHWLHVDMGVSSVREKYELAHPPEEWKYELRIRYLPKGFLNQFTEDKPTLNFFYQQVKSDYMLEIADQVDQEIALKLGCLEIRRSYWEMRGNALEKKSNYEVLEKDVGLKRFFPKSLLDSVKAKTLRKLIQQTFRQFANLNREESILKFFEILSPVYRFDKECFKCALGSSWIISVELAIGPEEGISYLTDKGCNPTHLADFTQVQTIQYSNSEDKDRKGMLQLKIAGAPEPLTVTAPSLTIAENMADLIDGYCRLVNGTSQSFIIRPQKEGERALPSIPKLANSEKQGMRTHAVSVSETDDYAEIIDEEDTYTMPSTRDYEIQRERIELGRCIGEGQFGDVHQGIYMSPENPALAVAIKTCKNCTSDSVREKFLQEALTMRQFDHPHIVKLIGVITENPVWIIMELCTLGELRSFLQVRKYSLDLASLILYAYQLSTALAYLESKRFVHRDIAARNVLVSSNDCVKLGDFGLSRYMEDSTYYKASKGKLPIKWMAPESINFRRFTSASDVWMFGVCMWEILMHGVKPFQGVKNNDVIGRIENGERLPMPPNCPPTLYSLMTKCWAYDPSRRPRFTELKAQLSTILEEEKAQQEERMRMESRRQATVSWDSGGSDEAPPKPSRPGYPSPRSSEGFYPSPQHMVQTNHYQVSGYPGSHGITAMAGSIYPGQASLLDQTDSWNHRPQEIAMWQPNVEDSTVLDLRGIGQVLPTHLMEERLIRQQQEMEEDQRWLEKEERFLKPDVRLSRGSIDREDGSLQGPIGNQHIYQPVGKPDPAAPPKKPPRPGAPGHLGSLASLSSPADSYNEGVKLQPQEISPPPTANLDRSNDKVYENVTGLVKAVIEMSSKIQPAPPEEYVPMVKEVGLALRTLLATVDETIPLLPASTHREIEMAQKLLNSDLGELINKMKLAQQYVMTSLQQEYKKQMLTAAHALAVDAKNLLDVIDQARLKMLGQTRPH
Sequence of Fibroblast growth factor 2 (Homo sapiens) (P09038 whole entry, looked up): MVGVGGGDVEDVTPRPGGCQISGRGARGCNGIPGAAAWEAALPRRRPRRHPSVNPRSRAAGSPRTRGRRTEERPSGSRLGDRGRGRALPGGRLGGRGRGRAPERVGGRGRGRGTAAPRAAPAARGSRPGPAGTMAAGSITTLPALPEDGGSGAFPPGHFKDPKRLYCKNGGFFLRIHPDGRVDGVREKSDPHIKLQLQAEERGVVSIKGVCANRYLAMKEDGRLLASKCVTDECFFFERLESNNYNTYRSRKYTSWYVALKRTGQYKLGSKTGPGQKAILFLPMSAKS
Sequence of Follistatin (Homo sapiens) (P19883 whole entry, looked up): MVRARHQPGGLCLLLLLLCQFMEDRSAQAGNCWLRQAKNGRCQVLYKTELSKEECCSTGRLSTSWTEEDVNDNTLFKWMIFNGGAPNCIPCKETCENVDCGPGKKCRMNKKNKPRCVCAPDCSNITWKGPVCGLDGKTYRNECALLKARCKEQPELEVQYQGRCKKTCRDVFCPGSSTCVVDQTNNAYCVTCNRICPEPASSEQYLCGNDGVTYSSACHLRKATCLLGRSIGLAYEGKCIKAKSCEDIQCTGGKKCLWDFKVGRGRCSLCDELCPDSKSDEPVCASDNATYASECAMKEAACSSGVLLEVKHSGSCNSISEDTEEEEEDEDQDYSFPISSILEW

Regarding `CCN1C(C)=C(C(=O)OC)[C@@H](c2ccccc2)N2C(=O)[C@](O)(C(=O)OC)[C@@H](c3ccccc3)C(C(C)=O)=C12`, the composite z-score with Albumin (Bos taurus) was -0.647; in [2], 0.641; in assay [3], -0.0483; in assay [4], 0.916; in [5], -0.0995; in assay [6], -0.141. Besides, the composite z-score is -0.0684 in the assay on Sam68 (KHDRBS1); 0.708 in assay [7]; -1.15 in assay [8]; 0.189 in [9]; 0.0108 in assay [10]; -0.413 in [11]. The composite z-score was -1.11 in assay [12]; 0.679 in assay [13]; 1.05 in [14]; 1.1 in the assay with Lefty1; -0.531 in assay [16]. In addition, the composite Z-score in [1] is 0.319 (inactive). Further, the values for the z-score in assay [15] and in [17] were -0.21 and -1.03 (inactive), respectively.

In the case of `COc1ccc([Si](C)(C)[C@H]2[C@H](CC(=O)N3Cc4ccccc4C[C@H]3CO)O[C@@]3(C(=O)N(Cc4cccc(N5CCOC5=O)c4)c4ccccc43)[C@@H]2C)cc1`, the composite z-score in the assay with Albumin (Bos taurus) was -0.89; in [2] it was -0.0077; in assay [3] it was -0.104; in assay [4], 0.574; in assay [5] it was 0.784; in assay [6] it was 0.0161. In addition, the composite z-score with Sam68 (KHDRBS1) is 0.847; in assay [7] it was 1.45; in assay [8] it was 0.791; in assay [9], 1.42; in assay [10] it was 0.533; in assay [11], 0.432. Also, the composite z-score was -0.235 in [12]; 1.31 in [13]; 1.32 in [14]; 1.24 with Lefty1; 0.188 in [16]. In addition, the composite Z-score in assay [1] is 0.55 (inactive). Also, the results for the z-score in [15] and in assay [17] were 2 and -0.86 (inactive), respectively.

With `Cc1ccc(S(=O)(=O)c2cc3oc2CC[C@@H](CO)NC(=O)N(C)Cc2cn(nn2)C[C@H](Cc2ccccc2)NC3=O)cc1`, the composite z-score is 0.811 with Albumin (Bos taurus); -0.0006 in [2]; -0.145 in assay [3]; 0.581 in [4]; 0.682 in assay [5]; 0.192 in assay [6]. In addition, the composite z-score with Sam68 (KHDRBS1) is 0.476; in assay [7], -0.479; in assay [8], 0.894; in assay [9] it was 3.02; in assay [10] it was -0.157; in assay [11], 2.07. Also, the composite z-score was 0.814 in assay [12]; -0.0009 in [13]; 0.108 in assay [14]; -0.442 with Lefty1; -0.0961 in assay [16]. Moreover, the composite Z-score in assay [1] is 0.222 (inactive). Moreover, the figures for the z-score in [15] and in assay [17] were 1.95 and -1.53 (inactive), respectively.

With `COC(=O)[C@@]1(Cc2ccccc2N=[N+]=[N-])N=C(c2ccc(OCCCO)cc2)O[C@H]1c1ccccc1CN=[N+]=[N-]`, the composite z-score with Albumin (Bos taurus) was -0.487; in assay [2], -0.0699; in assay [3], 0.0341; in assay [4], 0.571; in [5], 2.1; in assay [6] it was -0.113. Further, the composite z-score with Sam68 (KHDRBS1) turned out to be 1.22; in assay [7], 0.0008; in assay [8], 0.456; in [9] it was 1.65; in [10] it was 1.02; in assay [11], 0.926. The composite z-score in assay [12] was 0.168; in assay [13], 1.29; in [14], 0.609; in the assay with Lefty1 it was -0.213; in assay [16], 0.727. In [1], the composite Z-score was 0.289 (inactive). Also, the z-score in assay [15] was 1.02; in assay [17] it was -1.76 (inactive).

Take `CO[C@H]1COC(=O)[C@H](C)NC(=O)CC=C[C@@H](C)[C@H](NS(=O)(=O)c2ccc(C)cc2)COC(=O)[C@@H](OCc2ccccc2)C=C[C@@H]1C`: the composite z-score was 0.228 with Albumin (Bos taurus); -0.0932 in assay [2]; -0.154 in assay [3]; -0.367 in [4]; -0.959 in [5]; -0.659 in assay [6]. Further, the composite z-score with Sam68 (KHDRBS1) is 0.133; in [7], 1.03; in [8], -0.333; in [9], -1.04; in [10], -0.515; in assay [11] it was 0.269. Further, the composite z-score in [12] is -0.394; in assay [13], 0.641; in assay [14], 0.574; in the assay with Lefty1, 1.02; in assay [16], -0.609. Besides, the composite Z-score in assay [1] is 0.0585 (inactive). The z-score in assay [15] is 1.87; in assay [17], -0.893 (inactive).

For the origin of these results see PubChem BioAssay.
